High-throughput results as filed in PubChem BioAssay.
Sampled rows, rich in hits. Any-hit rate of the full collection: about 19%.
IL1B secr inh: blocks inflammasome-driven IL-1 beta release; THP-1 LPS/ATP IL-1B secretion, AlphaLISA, 16 h; hits give low values; activity change, % at 57.5 µM; 4.7% of 360,000 active; in the data active = activity change below about -50%; inconclusive = mostly about -30% to -49%
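Secreted IL-1B measured by AlphaLISA bead assay after 16 h compound exposure of THP-1 cells; compounds (final up to 57.5 uM) added 1 h before LPS (250 ng/mL) and ATP (1.25 mM) stimulation; lower signal means less secretion.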
HT1080-NT tox: kills 2HG-producing HT-1080-NT fibrosarcoma cells. Potency, µM (highest dose often 46.1 µM), for inactives: at the highest dose activity, negative = less viability, hits mostly cytotoxic. 1.6% of 360,000 active. HT-1080-NT fibrosarcoma viability, CellTiter-Glo ATP luminescence, 48 h;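 note: NT is the 2HG producing partner of a matched IDH1 knockdown line; potency is the fitted concentration of half-maximal effect; 0% = DMSO-treated cells and -100% = media-only wells without cells; nearly all actives have a fitted effect of over 55% in size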
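HT-1080-NT fibrosarcoma cells (2HG-overproducing), 750 cells/well in RPMI with 5% FBS, dosed after 2 h and incubated 48 h at 37C. CellTiter-Glo luminescence normalized to DMSO and no-cell wells; concentration-response curves fitted and classed.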
DT40 TDP1 CPT: growth inhibition of DT40 Tdp1-/-;hTDP1 cells with camptothecin (screen for TDP1 inhibitors). chicken DT40 Tdp1-/-;hTDP1 cells + 20 nM CPT, ATP luminescence, 48 h. Potency, µM (series often up to 46.2 µM), inactives show top-dose activity change, negative = growth inhibition, most hits filed as inhibitors. 12% of 420,000 active; note: potency is the fitted concentration of half-maximal effect; nearly all actives have a fitted effect of over 55% in size
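Chicken DT40 Tdp1-/- cells complemented with human TDP1, 400 cells/well, exposed to compounds plus 20 nM camptothecin for at least 48 h at 37 C; viability read as ATP content by CellTiter-Glo luminescence.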
DT40 TDP1 no CPT: qHTS for Inhibitors of human tyrosyl-DNA phosphodiesterase 1 (TDP1): qHTS in cells in absence of CPT. 15% of 420,000 active. DT40 Tdp1-/- hTDP1 cells, no CPT, ATP luminescence, 48 h. Potency, µM (top dose mostly 46.2 µM), inactives show at the highest dose activity change, negative = growth inhibition, actives largely listed as inhibitors. AID 686978, 2013; note: potency is the fitted concentration of half-maximal effect; nearly all actives have a fitted effect of over 55% in size
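Stably hTDP1-transfected Tdp1-null chicken DT40 cells were treated with library compounds minus camptothecin and grown for at least 48 hr at 37 °C, after which cellular ATP was quantified by luminescence.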
HT1080 IDH1KD tx: kills HT-1080 cells with IDH1 knockdown | HT-1080 IDH1 knockdown viability, ATP luminescence, 48 h | AID 686971 | Potency, µM (series often up to 46.1 µM), without a hit: top-dose activity, negative = toxicity, actives largely listed as cytotoxic | 2% of 360,000 active;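 note: potency is the fitted concentration of half-maximal effect; 0% = DMSO wells and -100% = cell-free medium wells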
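HT-1080-IDH1KD cells (IDH1 knocked down), 750/well in RPMI with 5% FBS, treated with compound 48 h at 37 degrees C. Viability by CellTiter-Glo luminescence, normalised to DMSO and no-cell wells; concentration-response curves classed.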
uPA surface inh: inhibitors of cell surface uPA generation; cell surface uPA generation assay, qHTS; Potency, µM (titrated, usually from 38.3 µM), for the others: at the top dose activity change, negative = inhibition, usual class: inhibitors; 0.31% of 330,000 active; active = well fitted inhibition curve with a large enough effect; inconclusive = small, poorly fitted or top-dose-only effect; inactive = no such curve, though single readings can be large or run the other way; tested in mouse RAW 264.7 cells; note: potency is the fitted concentration of half-maximal effect; nearly all actives have a fitted effect of over 55% in size
* = called active by the depositor; [ ] = remark or other dose. Unless noted, calls come from the whole dose curve; as a rule, active = well fitted curve in the direction sought with a large enough effect; inconclusive = small, poorly fitted or top-dose-only effect, or another doubt; inactive = no such curve, though single readings can be large; an effect the other way counts as inactive or inconclusive. Unless noted, % is set by controls: 0 for no effect and ±100 for the full control effect.

How did CN[C@H]1C[C@H]2c3[nH]c4ccc(-c5cccc(C)c5)cc4c3CCN2C[C@H]1[C@H](C)O do in these assays?
IL1B secr inh: inconclusive; HT1080-NT tox: 16µM*; DT40 TDP1 CPT: 7.3µM*; DT40 TDP1 no CPT: 12µM*; HT1080 IDH1KD tx: inconclusive

How did Cc1ccc(C)c(N(C(=O)c2csnn2)C(C(=O)NC2CCCC2)c2ccncc2)c1 (stereo not given) do in these assays?
IL1B secr inh: 3; HT1080-NT tox: -9%; DT40 TDP1 CPT: 1%; DT40 TDP1 no CPT: -7%; HT1080 IDH1KD tx: -7%; uPA surface inh: 4%

Results for Cc1ccc(OCC(=O)N(Cc2ccco2)Cc2ccco2)cc1 ?
DT40 TDP1 CPT: inconclusive; DT40 TDP1 no CPT: 16µM*

Results for O=C(CSc1nc2ccccc2c(=O)[nH]1)c1ccc(O)cc1O ?
IL1B secr inh: 28; HT1080-NT tox: -30%; DT40 TDP1 CPT: 13µM*; DT40 TDP1 no CPT: inconclusive; HT1080 IDH1KD tx: inconclusive; uPA surface inh: 4%

What do the screens show for `Cc1cccn2c(=O)c3cc(C(=O)NCCN4CCOCC4)c(=N)n(CCc4ccccc4)c3nc12`?
IL1B secr inh: -63*; HT1080-NT tox: -11%; DT40 TDP1 CPT: inconclusive; DT40 TDP1 no CPT: 23µM*; HT1080 IDH1KD tx: 1%; uPA surface inh: 1%

How did COc1cccc(CNC(=O)c2cc(C)nc3c2c(C)nn3-c2ccc(C)cc2)c1 do in these assays?
DT40 TDP1 CPT: inconclusive; DT40 TDP1 no CPT: 16µM*

How did CN(CCO)c1cccc2c1S(=O)(=O)N[C@@H](Cc1ccccc1)CO2 do in these assays?
IL1B secr inh: -4; HT1080-NT tox: -5%; DT40 TDP1 CPT: -19%; DT40 TDP1 no CPT: inconclusive; HT1080 IDH1KD tx: 2%

What do the screens show for `CCOc1ccccc1C(=O)Nc1ccc(-n2nncc2C(C)(C)C)cc1`?
IL1B secr inh: 15; HT1080-NT tox: 5%; DT40 TDP1 CPT: 21µM*; DT40 TDP1 no CPT: 15µM*; HT1080 IDH1KD tx: 1%; uPA surface inh: 7%

How did CCn1c(CNC(=O)c2ccc(OC)cc2)nnc1SCC(=O)Nc1ccc(C)cc1 do in these assays?
DT40 TDP1 CPT: 3%; DT40 TDP1 no CPT: -10%

What do the screens show for `COC(=O)c1sc2nc3c(c(-c4cccs4)c2c1N)CCCC3`?
IL1B secr inh: -1; HT1080-NT tox: 23%; DT40 TDP1 CPT: -14%; DT40 TDP1 no CPT: inconclusive; HT1080 IDH1KD tx: -3%; uPA surface inh: 1%

What do the screens show for `CC(=O)N1N=C(c2ccc(NS(=O)(=O)c3ccccc3)cc2)CC1c1ccco1` (stereo not given)?
IL1B secr inh: 58; HT1080-NT tox: 4.6µM*; DT40 TDP1 CPT: 2.6µM*; DT40 TDP1 no CPT: 2.3µM*; HT1080 IDH1KD tx: 5.2µM*; uPA surface inh: 0.71µM*

Results for CCC(C(=O)NC1CCCCC1)n1c(SCc2ccccc2F)nc2ccncc21 (stereo not given) ?
IL1B secr inh: -23; HT1080-NT tox: 8%; DT40 TDP1 CPT: inconclusive; DT40 TDP1 no CPT: inconclusive; HT1080 IDH1KD tx: -1%; uPA surface inh: inconclusive

Results for CCN(c1ccccc1)S(=O)(=O)c1ccc(NCC2COc3ccccc3O2)nc1 (stereo not given) ?
IL1B secr inh: inconclusive; HT1080-NT tox: -28%; DT40 TDP1 CPT: 26µM*; DT40 TDP1 no CPT: inconclusive; HT1080 IDH1KD tx: inconclusive; uPA surface inh: -8%

What do the screens show for `CCC1C(=O)NCCN1Cc1ccc2c(c1)CN(Cc1ccc3c(c1)OCCO3)CCO2` (stereo not given)?
DT40 TDP1 CPT: inconclusive; DT40 TDP1 no CPT: -28%

What do the screens show for `CCN(C(=O)c1ccco1)c1nc(CC(=O)Nc2ccc(Cl)cc2)cs1`?
IL1B secr inh: -10; HT1080-NT tox: -29%; DT40 TDP1 CPT: inconclusive; DT40 TDP1 no CPT: 16µM*; HT1080 IDH1KD tx: -26%; uPA surface inh: 7%

Results for O=C(COC(=O)/C=C/c1cccc(C(F)(F)F)c1)Nc1cccc(S(=O)(=O)NC2=NCCC2)c1 ?
IL1B secr inh: -15; HT1080-NT tox: 0%; DT40 TDP1 CPT: -13%; DT40 TDP1 no CPT: -19%; HT1080 IDH1KD tx: 7%

Results for CC(=NNC(=O)c1ccncc1)c1cccc(Br)c1 ?
IL1B secr inh: -16; HT1080-NT tox: 9%; DT40 TDP1 CPT: 0%; DT40 TDP1 no CPT: -10%; HT1080 IDH1KD tx: 7%; uPA surface inh: -4%

What do the screens show for `Fc1ccc(-n2c(CN3CCCCC3)n[nH]c2=S)cc1`?
IL1B secr inh: -3; HT1080-NT tox: 3%; DT40 TDP1 CPT: 1%; DT40 TDP1 no CPT: inconclusive; HT1080 IDH1KD tx: -2%; uPA surface inh: -3%
